Data as given in PubChem BioAssay.

Target: Calmodulin-1 (Homo sapiens) (UniProt P0DP23)
Assay: calcium-bound CALM1 binders on microarrays, profiling panel, artefact control for SMM control-protein annotation, biochemical, small-molecule microarray, Cy5-labelled CALM1, plus calcium (AID 1112);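 note: score merges spot fluorescence with signal to noise from triplicate slides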
Settings: Cy5-CALM1 binding fluorescence, higher = more signal

Q: For `COc1ccc(C(O)C2C=CC3C(=O)N(C)C(=O)C3N2Nc2ccccc2)cc1OCc1ccccc1` (stereo unspecified), which composite z-score is on record?
A: 0.519

Q: For `C=C(CCCC)/C(=C/C[C@H](OC(C)=O)c1ccc(CO)o1)c1cnc2ccccc2c1`, which composite z-score is on record?
A: -0.693

Q: With `COCCOC(=O)N1C(=O)[C@@]2(c3cc(C#CCCO)ccc31)[C@H](c1ccccc1OCCO)N1[C@H](c3ccccc3)[C@H](c3ccccc3)OC(=O)[C@H]1[C@@H]2C(=O)N1CCN(c2ncccn2)CC1` as the compound, how does the composite z-score read?
A: 0.569

Q: For `CCCCC(O)C1C=CC2C(=O)N(C3CCCCC3)C(=O)C2N1Nc1ccc(OC)cc1` (stereo unspecified), which composite z-score is on record?
A: 0.304

Q: Which composite z-score does the source give for `COCCOC(=O)N1C(=O)[C@@]2(c3cc(C#CCNC(N)=O)ccc31)[C@H](c1ccc(OCCO)cc1)N1[C@H](c3ccccc3)[C@H](c3ccccc3)OC(=O)[C@H]1[C@@H]2C(=O)N1CCc2cc(OC)c(OC)cc2C1` here?
A: 0.273

Q: Which composite z-score does the source give for `COc1ccc([Si](C)(C)[C@H]2[C@H](CC(=O)N(CCO)Cc3ccccc3)O[C@@]3(C(=O)N(Cc4cccc(N5CCC5=O)c4)c4ccccc43)[C@@H]2C)cc1` here?
A: -0.173

Tested on: not listed separately
Assay: small-molecule microarray binders of probe aWnt5a, primary screen, biochemical, biotinylated probe, 635/667 nm fluorescence (AID 1113);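 note: score merges 667 nm fluorescence intensity with signal-to-noise per printed feature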
Settings: higher = more signal

Q: For `[N-]=[N+]=Nc1ccccc1C[C@]1(C(=O)NCCN2CCOCC2)N=C(c2ccc(OCCCO)cc2)O[C@H]1c1ccccc1`, which composite z-score is on record?
A: -0.103

Q: For `CCOC(=O)C[C@H]1[C@H](OC(=O)c2ccc(-c3ccccc3)cc2)[C@@H](NC(=O)c2ccc3ccccc3c2)c2cc(OCCCO)ccc2N1C(=O)Cc1ccc(OC)cc1`, which composite z-score is on record?
A: -0.001

Q: For `CC(C)(C)OC(=O)CC[C@@]1(C(=O)O)N=C(c2ccc(OCCCO)cc2)O[C@@H]1c1ccccc1N=[N+]=[N-]`, which composite z-score is on record?
A: 0.0711

Q: Which composite z-score does the source give for `O=C1C[C@]2(c3ccc([N+](=O)[O-])cc3)C(=O)N(CC(F)(F)F)c3cc(CO)ccc3[C@H]2N1CC12CC3CC(CC(C3)C1)C2` here?
A: -0.147

Q: With `O=C1OCCC=C[C@H]2OC34C=CCN(c5ccc6ccccc6c5)C(=O)[C@H]3N(CCCCCO)C(=O)[C@@H]4C12` (stereo partly specified) as the compound, how does the composite z-score read?
A: -0.147

Q: With `Cc1cc(C)c(C(O)C2C=CC3C(=O)N(c4ccccc4)C(=O)C3N2Nc2ccc(C#N)cc2)c(C)c1` (stereo unspecified) as the compound, how does the composite z-score read?
A: 0.0894

Q: For `C=C[C@@H](COC(C)=O)N(Cc1ccccc1[N+](=O)[O-])S(=O)(=O)c1ccc(Br)cc1`, which composite z-score is on record?
A: -0.0185

Q: For `COCCOC(=O)N1C(=O)[C@@]2(c3cc(C#Cc4ccc(OC)cc4)ccc31)[C@H](C(=O)N1CCN(c3ncccn3)CC1)[C@H]1C(=O)O[C@H](c3ccccc3)[C@H](c3ccccc3)N1[C@@H]2c1ccc(O)cc1`, which composite z-score is on record?
A: -0.207

Q: For `CCOC(=O)C[C@H]1[C@H](OC(=O)c2ccc(-c3ccccc3)cc2)[C@@H](NC(=O)c2ccc(-c3ccccc3)cc2)c2cc(OCCCO)ccc2N1C(=O)Cc1ccc(OC)cc1`, which composite z-score is on record?
A: -0.0765

Q: With `COC(=O)[C@@]1(Cc2ccccc2)[C@H]2c3cc(C(=O)N4CCCC4)n(C)c3C[C@H]2CN1C(=O)c1ccccc1` as the compound, how does the composite z-score read?
A: -0.0481

Q: For `COC(=O)[C@@]1(Cc2ccccc2N=[N+]=[N-])COC(c2ccc(OCCCO)cc2)=N1`, which composite z-score is on record?
A: -0.15

Q: Which composite z-score does the source give for `CC(C)C(=C=CC[C@@H](O)c1ccccc1OCCO)C[C@@H](O)c1ccccn1` here?
A: -0.0751

Q: With `O=C(O)[C@H]1C[C@H]2C(=O)NCC(=O)N2[C@H]1c1ccc(O)cc1` as the compound, how does the composite z-score read?
A: -0.147

Q: Which composite z-score does the source give for `C=CC[C@]1(C(=O)N2CCOCC2)N=C(c2ccc(OCCCO)cc2)O[C@H]1c1ccccc1` here?
A: -0.0512

Q: Which composite z-score does the source give for `COc1cc(C(O)C2C=CC3C(=O)N(c4ccccc4)C(=O)C3N2Nc2ccc(C#N)cc2)cc(OC)c1OC` (stereo unspecified) here?
A: 0.0115

Q: With `O=C1O[C@H](c2ccccc2)[C@H](c2ccccc2)N2[C@H]1[C@@H](C(=O)Nc1nc3ccccc3s1)[C@]1(C(=O)Nc3ccccc31)[C@H]2c1ccc(O)cc1` as the compound, how does the composite z-score read?
A: -0.0903

Q: For `O=C1O[C@@H](c2ccccc2)[C@@H](c2ccccc2)N2[C@@H](c3ccc(O)cc3)[C@]3(C(=O)Nc4ccc(C#CC5(O)CCCCCC5)cc43)[C@@H](C(=O)N3CCCCCCC3)[C@H]12`, which composite z-score is on record?
A: 1.45

Q: With `O=C1C=CC(=O)[C@@H]2CC(COc3ccccc3)=C3[C@@H](CCc4ccccc4)OB(O)C[C@@H]3[C@H]12` as the compound, how does the composite z-score read?
A: -0.0819

Q: Which composite z-score does the source give for `CCOC(=O)C1=CCC(C(C)(C)C)N(S(=O)(=O)c2ccc(C)cc2)C1` (stereo unspecified) here?
A: 0.0561

Q: Which composite z-score does the source give for `CCOC(=O)C1=CCC(c2ccc([N+](=O)[O-])cc2)N(S(=O)(=O)c2ccc(C)cc2)C1` (stereo unspecified) here?
A: -0.0644

Q: With `NCCCCCCNC(=O)[C@H]1C[C@H]2C(=O)NCC(=O)N2[C@H]1c1cccc(OCCO)c1` as the compound, how does the composite z-score read?
A: -0.0643

Q: For `NC(=O)NCC#Cc1ccc2c(c1)[C@]1(C(=O)N2)[C@H](C(=O)NC[C@H](O)c2ccccc2)[C@H]2C(=O)O[C@H](c3ccccc3)[C@H](c3ccccc3)N2[C@@H]1c1ccc(O)cc1`, which composite z-score is on record?
A: 0.551

Q: Which composite z-score does the source give for `O=C1N(CCS(=O)(=O)c2ccccc2)Cc2ccccc2[C@H]2OC(c3ccc(OCCCO)cc3)=N[C@@]12CCS(=O)(=O)c1ccccc1` here?
A: 0.115

Q: With `O=C1C2C=CC(C(O)c3ccc(F)cc3)N(Nc3ccccc3)C2C(=O)N1c1ccccc1` (stereo unspecified) as the compound, how does the composite z-score read?
A: 0.0597

Q: For `CCOC(=O)C1=C[C@@H](CC)N(S(=O)(=O)c2ccc(C)cc2)[C@H]1c1ccccc1`, which composite z-score is on record?
A: 0.0799

Q: With `COc1ccc(CCNC(=O)[C@@]2(c3ccc([N+](=O)[O-])cc3)CC(=O)N(CC34CC5CC(CC(C5)C3)C4)[C@@H]2c2ccc(CO)cc2)cc1` as the compound, how does the composite z-score read?
A: -0.0202

Q: Which composite z-score does the source give for `CCC[C@@H]1C=C(C(=O)O)[C@H](c2ccc(C)cc2)N1S(=O)(=O)c1ccc(C)cc1` here?
A: -0.0819

Q: For `[N-]=[N+]=NCc1ccccc1[C@H]1OC(c2ccc(OCCCO)cc2)=N[C@@]1(CCS(=O)(=O)c1ccccc1)C(=O)N1CCOCC1`, which composite z-score is on record?
A: 0.242

Q: With `O=C/C=C/c1ccc2c(c1)OCO2` as the compound, how does the composite z-score read?
A: -0.0748

Q: Which composite z-score does the source give for `COc1ccc(C(O)C2C=CC3C(=O)N(C)C(=O)C3N2Nc2ccccc2)cc1OCc1ccccc1` (stereo unspecified) here?
A: -0.0529

Q: Which composite z-score does the source give for `C=C(CCCC)/C(=C/C[C@H](OC(C)=O)c1ccc(CO)o1)c1cnc2ccccc2c1` here?
A: -0.0478

Q: For `COCCOC(=O)N1C(=O)[C@@]2(c3cc(C#CCCO)ccc31)[C@H](c1ccccc1OCCO)N1[C@H](c3ccccc3)[C@H](c3ccccc3)OC(=O)[C@H]1[C@@H]2C(=O)N1CCN(c2ncccn2)CC1`, which composite z-score is on record?
A: 0.203

Q: For `CCCCC(O)C1C=CC2C(=O)N(C3CCCCC3)C(=O)C2N1Nc1ccc(OC)cc1` (stereo unspecified), which composite z-score is on record?
A: -0.0405

Q: For `COCCOC(=O)N1C(=O)[C@@]2(c3cc(C#CCNC(N)=O)ccc31)[C@H](c1ccc(OCCO)cc1)N1[C@H](c3ccccc3)[C@H](c3ccccc3)OC(=O)[C@H]1[C@@H]2C(=O)N1CCc2cc(OC)c(OC)cc2C1`, which composite z-score is on record?
A: -0.148

Q: For `COc1ccc([Si](C)(C)[C@H]2[C@H](CC(=O)N(CCO)Cc3ccccc3)O[C@@]3(C(=O)N(Cc4cccc(N5CCC5=O)c4)c4ccccc43)[C@@H]2C)cc1`, which composite z-score is on record?
A: -0.1
